Sampled rows, rich in hits. Any-hit rate of the full collection: about 2.5%.
D2 ag-1 = D2 dopamine receptor (human) agonism; activation, % at 2 µM; actives 0.53% (n = 340,000); HEK293 T-REx D2 cells, calcium flux agonist mode;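 active = activation over 3 SD above normal in the single-dose calcium agonist read, cut at about 30% in these data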; note: 0% is about no effect
Target sequence (P14416 whole entry, looked up): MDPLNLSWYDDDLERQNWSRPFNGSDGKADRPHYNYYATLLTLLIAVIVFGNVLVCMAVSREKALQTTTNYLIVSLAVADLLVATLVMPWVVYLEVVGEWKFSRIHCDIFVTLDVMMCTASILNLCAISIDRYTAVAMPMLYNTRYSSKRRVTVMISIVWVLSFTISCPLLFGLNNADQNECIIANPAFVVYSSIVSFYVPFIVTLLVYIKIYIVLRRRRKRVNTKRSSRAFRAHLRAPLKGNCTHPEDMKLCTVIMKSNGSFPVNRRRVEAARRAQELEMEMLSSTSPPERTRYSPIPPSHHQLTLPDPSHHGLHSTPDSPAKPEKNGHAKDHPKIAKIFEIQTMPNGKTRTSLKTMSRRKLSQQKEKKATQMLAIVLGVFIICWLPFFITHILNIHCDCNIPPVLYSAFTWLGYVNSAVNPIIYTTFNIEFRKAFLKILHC
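Tetracycline-induced HEK293 Trex cells with D2 receptor force-coupled to calcium signaling, plated overnight at 30 C and loaded with no-wash calcium dye. Calcium flux read kinetically for 180 s after compound addition; responses flag agonists.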
D2 antag = antagonizes the human D2 dopamine receptor; AID 485344; inhibition, % at 10 µM; actives 2% (n = 340,000); HEK293 TREx D2 cells, calcium flux, dopamine EC80; P14416; in the data active = inhibition above about 30%; inactive = below that, where a call was filed; note: 0% is about no effect
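In this primary screen, negative modulation is detected by tracking calcium flux after an EC80 dopamine challenge in inducible HEK293 T-REx D2 cells preexposed to test compound for 180 s.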
D2 PAM-1 = positively modulates the human D2 dopamine receptor allosterically | P14416 | HEK293 T-REx D2, calcium flux, EC20 dopamine potentiation | potentiation, % at 10 µM | actives 0.34% (n = 340,000);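 active = potentiation over 3 SD above the plate norm, cut at about 30% in these data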; note: 0% is about no effect
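Cells plated with tetracycline inducer and held overnight at 30 C; calcium dye loaded 30–90 min at room temperature; baseline taken, compound added and read 180 s; EC20 dopamine then added and read 180 s.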
Apoferritin bind = binds horse apoferritin like a general anesthetic. P02791. apoferritin/1-aminoanthracene competitive binding, fluorescence. Potency, µM (top dose mostly 77.5 µM), for inactives: top-dose activity change, negative = displacement, hits mostly inhibitors. actives 0.074% (n = 350,000). AID 485281; active = well fitted inhibition curve with a large enough effect; inconclusive = small, poorly fitted or top-dose-only effect; inactive = no such curve, though single readings can be large or run the other way; note: potency is the fitted concentration of half-maximal effect; % is set by controls: 0 for no effect and ±100 for the full control effect; nearly all actives have a fitted effect of over 20% in size
Target sequence (P02791 2-175 limits assumed): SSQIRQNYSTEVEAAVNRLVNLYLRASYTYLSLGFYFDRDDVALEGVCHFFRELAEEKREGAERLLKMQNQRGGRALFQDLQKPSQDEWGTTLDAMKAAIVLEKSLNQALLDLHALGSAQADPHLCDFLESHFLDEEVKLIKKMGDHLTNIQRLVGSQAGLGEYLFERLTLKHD
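Apoferritin-based anesthetic binding model; compound displacement of fluorescent 1-AMA measured as endpoint fluorescence after 10 minutes at room temperature, scaled to free-ligand and complex controls.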
D2 ag-2 = activates the human D2 dopamine receptor | P14416 | DiscoveRx PathHunter D2 beta-arrestin, luminescence, 90 min; 100% = 57 uM dopamine signal | activation, % (test concentration not listed) | actives 0.084% (n = 360,000); in the data active = activation above about 40%; inconclusive = between about 15% and that limit
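DiscoveRx PathHunter D2 beta-arrestin cells (2,100/well) attached overnight, then compound-stimulated 90 min at 37 C in HBSS/10 mM HEPES/0.1% Tween-20 buffer; beta-galactosidase complementation read by luminescence after 1 h at ambient temperature. Dopamine 57 uM final (EC100) as control.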
D2 PAM-2 = positive allosteric modulators of human D2 dopamine receptor | P14416 | DiscoveRx D2 beta-arrestin cells, luminescence, 90 min; 100% = 57 uM dopamine signal | potentiation, % (no concentration beside the values) | actives 0.23% (n = 360,000) | AID 624464; in the data active = potentiation above about 50%; inconclusive = mostly about 30% to 49%
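PathHunter D2 cells, attached overnight at 37 deg C, received compound in DMSO plus dopamine at EC20 (50 nM final) for 90 min at 37 deg C. Beta-arrestin recruitment was read as luminescence after 1 h with detection reagent at ambient temperature.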
The depositor's hits bear a star; i = inactive; ? = inconclusive; nt = not tested or not shown.

SMILES	D2 ag-1	D2 antag	D2 PAM-1	Apoferritin bind	D2 ag-2	D2 PAM-2
O=C(NNC(=O)c1cc2ccccc2o1)c1ccc(F)cc1	-1	8	-3	nt	-2	-15
O=C(CCN1C(=O)C2C3C=CC(C3)C2C1=O)N1CC(=O)N(CCc2ccccc2)C(=O)C1 (configuration not stated)	1	31*	21	-12%	-4	-20
CCN(c1ccccc1)P(=O)(Nc1ccccc1)Nc1ccccc1	-1	1	5	-18%	-4	-3
Cc1ccc(NC(=O)C(=O)Nc2ccc(C)cn2)nc1	0	-8	0	-3%	0	-9
O=C(NCc1ccccc1)c1ccc2nnsc2c1	0	34*	0	-1%	-4	-3
CN(C)S(=O)(=O)N1CCC(Oc2cccc(C(=O)NC3CCCCCC3)c2)CC1	0	-14	14	1%	0	8
N#Cc1ccc(-c2cn(-c3ccccc3)c3[n+]2CCCS3)cc1	1	-10	0	-4%	-8	-4
O=c1c2c3c(sc2nc2n1CCCC2)CCCCC3	0	-6	-2	-12%	1	-14
CCCCOC(=O)c1ccc(NC(C)=O)cc1	-1	10	1	?	0	-7
c1ccc(-c2ccccc2OCCOCCN2CCNCC2)cc1	1	-30	-25	-4%	-2	-14
O=C(CS(=O)(=O)Cc1ccccc1)Nc1ccc(Cl)cn1	1	52*	0	-13%	-2	-8
CCOC(=O)c1cnn(Cc2cccc(Cl)c2)c1C	-2	56*	3	-17%	-2	-11
Nc1oc2ccccc2c1C(=O)Cc1ccccc1O[C@@H]1O[C@H](CO)[C@@H](O)[C@H](O)[C@H]1O	1	-4	8	nt	-5	-6
CN1CCN(CC/C=C2/c3ccccc3Sc3ccc(S(=O)(=O)N(C)C)cc32)CC1	1	80*	-23	-13%	-3	-35
O=C(NNC(=O)c1ccc(F)cc1F)c1ccc2c(c1)OCO2	3	37*	-3	-8%	-2	4
Cc1cc(O)ccc1NC(=O)CCN1C(=O)c2ccc([N+](=O)[O-])cc2C1=O	-1	27	4	-7%	?	73*
CSc1ccccc1NC(=O)Nc1ccc(Cl)cc1	1	31*	-26	-21%	1	-8
N/C(=N\OC(=O)c1cc(-c2ccccc2)nc2ccccc12)c1ccccn1	-2	24	-2	0%	48*	7
Cc1ccc(S(=O)(=O)NC(=O)Nc2ccc(F)c(F)c2)cc1	0	-7	14	31%	-4	-2
Cc1ccc(-c2nnc(N(C)C(=O)c3cccnc3)s2)cn1	-1	16	6	-11%	-1	23
COc1ccccc1CN1CCc2c([nH]c3ccccc23)C1	4	53*	-19	-10%	-4	-69
COc1ccc(NC(=O)c2cc(S(=O)(=O)N3CCCC3)c[nH]2)cc1	0	-5	6	-12%	-30	0
COc1ccccc1C(=O)O/N=C(/c1ccncc1)c1ccc([N+](=O)[O-])cc1	1	-8	4	-17%	?	100*
CNS(=O)(=O)c1ccc(C(C)(C)C)cc1	1	65*	-24	-16%	-2	-2
COc1cccc(NC(=O)C2CCCN2C(=O)Nc2ccccc2)c1 (configuration not stated)	-1	33*	4	1%	-5	-14
SMILES	D2 ag-1	D2 antag	D2 PAM-1	Apoferritin bind	D2 ag-2	D2 PAM-2
CCOC(=O)c1c(NC(=S)Nc2ccc(OCC)cc2)sc2c1CCN(C)C2	0	10	-10	-10%	-3	-25
CNC(=S)NC1CC2CCC(C1)N2Cc1ccccc1 (configuration not stated)	1	64*	-26	-5%	-2	-27
O=S(=O)(Nc1cccc(S(=O)(=O)N2CCOCC2)c1)c1cccs1	32*	10	-11	-4%	-2	-4
CN1CCc2c(n(CC(O)CNCc3ccccc3)c3ccccc23)C1=O (configuration not stated)	-1	66*	-20	-12%	0	-11
CC(C)CN(CCCNC(=O)CC1Oc2ccccc2NC1=O)CC(C)C (configuration not stated)	0	22	-6	-14%	3	4
NC(=O)c1ccc(C(F)(F)F)n(Cc2ccccc2Cl)c1=O	2	-17	8	?	-1	5
Cc1ccc(C)c(Cn2nc3c4ccccc4n(Cc4ccccc4)cc-3c2=O)c1	0	30*	5	-19%	-4	-6
Cc1ccc(-n2cccn2)c(CN2CCCC(C(=O)c3sccc3C)C2)c1 (configuration not stated)	1	73*	-14	-21%	-4	-13
O=C1C2CCCCN2C(=O)N1CCCCN1CCN(c2cccc(C(F)(F)F)c2)CC1 (configuration not stated)	nt	nt	nt	nt	-1	-3
Cc1nc2cc(-c3cccs3)nn2c(NCC(C)(C)CN(C)C)c1C	0	-11	-7	-2%	2	-8
COc1ccc(C(=O)NCC(=O)N/N=C/c2c(C)[nH]c3ccccc23)cc1	-1	53*	-4	?	1	-27
O=C(NCc1ccccc1)c1nc[nH]c1C(=O)N1CCc2ccccc2C1	nt	nt	nt	nt	1	-13
N#Cc1cnn(-c2ccccc2)c1NC(=O)c1ccccc1F	0	14	80*	nt	7	-2
COc1ccc(N2CCN(S(=O)(=O)c3ccc(OC)c(C(=O)N4CCCC4)c3)CC2)cc1	0	48*	-10	-10%	-2	-13
CCCN(CC(=O)Nc1ccccc1C)C(=O)c1ccc(C(=O)c2ccccc2)cc1	2	43*	-2	nt	-2	-22
N#C/C(=C/c1ccc(-c2ccc(S(N)(=O)=O)cc2)o1)c1nc2ccccc2s1	115*	25	1	-5%	11	25
CC(=O)c1ccc(NC(=O)CSc2nnc(NC(=O)NC3CCCCC3)s2)cc1	1	nt	-2	?	nt	nt
Cc1ccccc1NC(=O)c1ccc(Cn2cc([N+](=O)[O-])cn2)o1	0	32*	-2	-7%	-6	0
CN(c1ccc(OCC(=O)Nc2ccccc2C(=O)O)cc1)S(=O)(=O)c1ccc(Cl)cc1	nt	nt	nt	nt	2	62*

Source: PubChem (National Center for Advancing Translational Sciences (NCATS))
